Bioassay records as filed in PubChem BioAssay.
ELG1 DNA repair – blocks ELG1-dependent DNA repair in HEK293T cells | HEK293T ELG1-luciferase reporter, luminescence, 16 h; DNA damage induced by 5-fluorouridine | Potency, µM (highest dose often 46.1 µM), for inactives: top-dose activity change, negative = inhibition, hits mostly inhibitors | 330,000 tested, 2.3% active; further: potency means the concentration at half of the fitted maximal effect; on the % scale 0 is the no-effect control and ±100 the full control effect; nearly all actives have a fitted effect of over 55% in size
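In this reporter screen, reduction of luminescence relative to DMSO vehicle indicated activity. Compounds and 5-fluorouridine were added together to 2,000 cells per well, incubated for 16 hr at 37 °C, then developed with ONE-Glo.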
BRCA1 expr up – increases BRCA1 expression | 380,000 tested, 1.1% active | MCF7-BRCA1-FFLuc reporter, luminescence, 48 h; response scale: scaled: vehicle 0%, 10 µM genistein 100% | AID 624202 | Potency, µM (top dose mostly 46.1 µM), for inactives: at the top dose activation, most hits filed as activators; further: potency means the concentration at half of the fitted maximal effect; nearly all actives have a fitted effect of over 80% in size
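Using MCF7 cells harboring a BRCA1 firefly luciferase reporter, plated 2 h before compound pinning, the screen measured luminescence after 48 h incubation. Responses were normalized to DMSO and 10 microM genistein, then fitted for concentration-effect.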
p53 reactivator – re-activators of mutant p53; 320,000 tested, 0.063% active; Potency, µM (doses to about 92.2 µM), for the others: at the top dose activity change, positive = activation, most hits filed as activators; H1299 p53-A138V BP100-luciferase reporter, luminescence, 24 h; further: potency means the concentration at half of the fitted maximal effect; % of control where 0% means no effect; nearly all actives have a fitted effect of over 45% in size
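p53-null H1299 cells stably carrying temperature-sensitive p53-A138V and a BP100-luciferase reporter were pinned with compounds (4-point, 1:5 series) and held 24 hrs at 37 deg C. Luminescence was read 10 min after detection reagent.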
RORg inh – inhibitors of mouse ROR gamma transcriptional activity | Drosophila S2 Gal4-RORgamma UAS-luciferase reporter, 20 h | Potency, µM (doses to about 53.6 µM), for the others: at the highest dose activity change, negative = inhibition, usual class: inhibitors | 310,000 tested, 5.4% active; further: potency means the concentration at half of the fitted maximal effect; on the % scale 0 is the no-effect control and ±100 the full control effect; nearly all actives have a fitted effect of over 60% in size
Target sequence (P51450 whole entry, looked up, the tested form may be a part): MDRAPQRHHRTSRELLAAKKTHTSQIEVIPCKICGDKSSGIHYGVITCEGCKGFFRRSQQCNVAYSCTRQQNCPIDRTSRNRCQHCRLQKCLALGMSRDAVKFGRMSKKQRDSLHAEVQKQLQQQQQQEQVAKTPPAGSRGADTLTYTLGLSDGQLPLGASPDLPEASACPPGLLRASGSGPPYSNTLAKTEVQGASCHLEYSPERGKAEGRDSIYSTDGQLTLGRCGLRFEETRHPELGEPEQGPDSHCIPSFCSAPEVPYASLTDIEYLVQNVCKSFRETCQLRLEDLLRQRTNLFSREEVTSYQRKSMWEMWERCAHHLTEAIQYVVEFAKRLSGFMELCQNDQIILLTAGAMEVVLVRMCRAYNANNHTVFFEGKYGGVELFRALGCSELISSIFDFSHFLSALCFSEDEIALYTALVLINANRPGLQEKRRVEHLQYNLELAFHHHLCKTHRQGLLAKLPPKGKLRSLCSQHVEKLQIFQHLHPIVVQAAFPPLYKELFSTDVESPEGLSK
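Stably transfected Drosophila Schneider cells are the test system, with ROR gamma fused to Gal4 and luciferase under UAS control; luminescence is read after 20 hr of 700 uM copper sulfate induction at ambient temperature.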
Giardia killer – kills Giardia lamblia; 340,000 tested, 0.15% active; Giardia lamblia trophozoite viability; activity change, % at 7.66 µM, hits read low; in the data active means activity change below about -80%; inconclusive means between about -30% and that limit;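 further: parasites exposed to compound for two days anaerobically before the ATP read; on the % scale 0 is the no-effect control and ±100 the full control effect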
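Luminescence from cellular ATP indicates surviving trophozoites (100 cells/well) following 48 hrs anaerobic compound treatment at 37 deg C; signal develops 15-30 min at room temperature.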
VP16 counter – Gal4-VP16 reporter inhibition counter-screen | Drosophila S2 Gal4-VP16 UAS-luciferase, luminescence, 20 h | Potency, µM (series often up to 53.6 µM), for the others: at the highest dose activity, negative = inhibition, hits mostly inhibitors | 310,000 tested, 3.5% active | AID 2546;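 further: Gal4-VP16 expression switched on by copper sulfate through the metallothionein promoter; potency means the concentration at half of the fitted maximal effect; on the % scale 0 is the no-effect control and ±100 the full control effect; nearly all actives have a fitted effect of over 50% in size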
The depositor's hits bear a star; ? = inconclusive; · = no result given; [ ] = another dose, or the depositor's remark. In the library only some 7.6% were active in any assay of this set; here they are far more common. Unless noted, the call rests on the fitted dose curve; in most records, active means well fitted curve in the direction sought with a large enough effect; inconclusive means small, poorly fitted or top-dose-only effect, or another doubt; inactive means no such curve, though single readings can be large; an effect the other way counts as inactive or inconclusive.

SMILES	ELG1 DNA repair	BRCA1 expr up	p53 reactivator	RORg inh	Giardia killer	VP16 counter
CC(C)C(NC(=O)C12CC3CC(CC(C3)C1)C2)C(=O)N/N=C/C1=C(N2CCOCC2)C(=C\c2ccc([N+](=O)[O-])cc2)/CC1 (centres undefined)	15%	-12%	0%	-19%	8	-8%
O=C1CS/C(=N\NC(=O)c2ccccc2)N1	1%	0%	-6%	2.8µM*	4	16µM*
O=C(OCCc1ccccn1)c1cccc([N+](=O)[O-])c1	·	74%	·	·	-2	·
O=C(O)c1ccccc1-c1ccccc1C(=O)Nc1ccc(F)cc1	8%	5%	4%	11%	-7	4%
COc1c(C)cc(C(=O)C2CCCN(Cc3cnc(N4CCOCC4)s3)C2)cc1C (centres undefined)	21µM*	-19%	-4%	0%	17	2%
CCOc1ccc(C(=O)CCN2CCCCCC2)cc1	-5%	-101%	-24%	4.5µM*	-1	5.6µM*
CCCCn1c(=S)[nH]c2ccc(N3CCOCC3)cc2c1=O	-24%	·	-3%	2.2µM*	·	7.1µM*
O=C(NC(=S)Nc1ccccc1N1CCOCC1)c1ccc(-c2cccc(Cl)c2)o1	?	-48%	18%	2.5µM*	10	5.6µM*
CCN(CC)CCN1CNC(=S)N(c2ccccc2OC)C1	1%	2%	3%	-32%	0	-3%
CSc1nc2sc3c(c2c(=S)[nH]1)CC(C)(C)OC3	-9%	-10%	1%	3.2µM*	8	11µM*
C=CCn1c(SCc2ccc(Cl)cc2)nc2cc(C(=O)N3CCC(C(N)=O)CC3)ccc2c1=O	8.2µM*	-84%	-11%	1%	58	1%
CCOC(=O)c1c(NC(=O)CCC(=O)N(CC)CC)sc2c1CC(C)(C)OC2	?	2%	-3%	?	31	?
COc1ccc(NC(=O)CN(C)C(=O)c2ccccc2Sc2ncnc3sc(C)c(C)c23)cc1	16µM*	-39%	-13%	·	13	·
O=C(Nc1ccc([N+](=O)[O-])cc1)Nc1ccc(Cl)cc1F	1%	-57%	-3%	12%	2	-14%
Clc1ccccc1COc1ccc(/C=N/n2cnnc2)cc1	-10%	51%	-11%	-2%	-19	-4%
O=C(Cc1csc(NC(=O)Nc2ccc(Cl)cc2)n1)NCc1ccccn1	?	11µM*	24%	·	-6	·
CCN1C(=O)c2cccc3c(S(=O)(=O)N(C(=O)c4ccncc4)c4ccc(OC)cc4)ccc1c23	-11%	-52%	4%	?	-13	7.9µM*
O=[N+]([O-])c1ccc(N2CCCC2)cc1NCc1ccccc1	9%	-27%	-3%	7%	28	3%
Cc1ccc(S(=O)(=O)c2ncccc2N)cc1	-6%	13%	-2%	23%	11	1%
Cc1cccc(Cc2cnc(NC(=O)C3=NCCN3)s2)c1	?	-6%	-1%	3.5µM*	2	7.9µM*
O=[N+]([O-])c1ccc(-c2cn(-c3ccc(Cl)cc3)c(=S)[nH]2)cc1	17%	-12%	15%	-7%	-6	-2%
CCc1n[n+](CC(=O)c2ccccc2)c(N)s1	?	-49%	0%	2.8µM*	-24	2.2µM*
COc1ccc(-n2c(CN3CCN(c4ccccc4OC)CC3)nc3ccc([N+](=O)[O-])cc3c2=O)c(OC)c1	-12%	-35%	-4%	-15%	11	20%
Cc1c(NC(=O)c2cc3c(s2)-c2ccccc2OC3)cccc1[N+](=O)[O-]	23µM*	-71%	-5%	39%	-8	-2%
COc1cc(NC(=O)c2ccc(OCc3c(C)noc3C)c(OC)c2)cc(OC)c1	21µM*	-14%	-13%	·	-7	·
SMILES	ELG1 DNA repair	BRCA1 expr up	p53 reactivator	RORg inh	Giardia killer	VP16 counter
CC(=O)Nc1ccc(NS(=O)(=O)c2ccccc2)c2ccccc12	8%	2%	1%	20%	10	-17%
C=CCn1c(SCC(=O)NCc2ccccc2)nnc1-c1ccccc1O	18µM*	12%[1.84 µM]	-3%	?	4	-7%
Cc1cccc(N(Cc2ccccc2)C(=O)CCl)c1	-10%	-75%	-11%	10µM*	-13	-25%
Cc1ccc(C(=O)Cc2ccccc2)c(O)c1	·	4%	·	·	-3	·
CC(=O)Nc1ccc(Oc2nc(-c3ccccn3)nc3ccccc23)cc1	?	-56%	7%	-3%	-2	?
CCOC(=O)C1=NN(c2cccc(Cl)c2)C2=NC(C)=C(C(=O)OC)C(c3cccs3)N12 (centres undefined)	21µM*	-3%[1.84 µM]	2%	26%	-3	-6%
CCOc1ccc2ccccc2c1C1NC(=S)N(C)C(C)=C1C(=O)OC (centres undefined)	3%	-9%	3%	-4%	1	-6%
CC(C)(C)c1cc(NC(=O)CSc2nnc(NCc3ccccc3)s2)n(-c2ccccc2)n1	23µM*	4%	8%	?	17	?
O=[N+]([O-])c1cncn1CCN1CCOCC1	·	-18%	·	·	-91*	·
CCC(=O)NC(=S)NNC(=O)c1ccc([N+](=O)[O-])cc1	6%	1%	10%	?	?	0%
NNC(=O)CSc1nnnn1-c1ccccc1	5%	21%	-3%	-35%	-11	4%
COc1ccc(NC(=O)CC(C)CC(=O)NCc2ccccc2)c(OC)c1 (centres undefined)	-8%	3%	·	-13%	-9	1%
CN(C)c1ccc(/C=N/NC(=O)C(=O)/C=C2\NC3(CCCC3)Cc3ccccc32)cc1	12µM*	-47%	-6%	44%	14	-11%
COc1ccc(C(=O)NC2CCN(CC(=O)Nc3c(C)cccc3C)CC2)cc1OC	-14%	-20%	·	6%[1.91 µM]	-5	10%
FC(F)(F)c1nnc2n1N=C(c1cccs1)CS2	15%	-26%	-1%	3%	2	1%
COc1cccc(/C=N/NC(=O)CN2CC(c3ccccc3)CC2=O)c1O (centres undefined)	-12%	-51%	?	0.56µM*	8	1.3µM*
COc1cc(NC(=S)N2CCN(C(c3ccccc3)c3ccccc3)CC2)cc(OC)c1	-3%	-23%	0%	4.5µM*	1	0%[0.365 µM]
CCc1c(C)nc2ncnn2c1NCCc1ccc(OC)cc1	?	-76%	-4%	5%	11	18µM*
Cc1[nH]nc(-c2ccc(OCc3cnn(-c4ccccc4)c3)c(C)c2O)c1Oc1ccccc1	-16%	-43%	-9%	7.9µM*	10	?
CC(C)c1ccc(CNc2ncccn2)cc1	?	11µM*	0%	9%	-6	1%
CC(N)=NCCCC[C@H](N)C(=O)O	·	·	·	6%	·	-20%
CON(C)C(=O)/C=C/c1ccc([B-](F)(F)F)cc1	·	14µM*	·	·	8	·
